MITF TRPM1 HTS – activators of MITF-driven TRPM1 promoter activity in SK-MEL-5 cells; SK-MEL-5 TRPM1-promoter luciferase, 24 h; % of positive control, neutral wells = 0; activation, % at 12.5 µM; 300,000 compounds, 0.75% hits; AID 588334;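 active = mean activation of at least 80% with every replicate also reaching 80%; inconclusive = mean reaches 80% but some replicate falls short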;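 also: 0% = neutral control wells and 100% = parthenolide positive control wells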
esBAF inh – SWI/SNF esBAF complex inhibition; mouse ES cells, Bmi1-luciferase knock-in reporter, 24 h; 100% = twice the neutral-well signal; 350,000 compounds, 2% hits; AID 602393; reporter increase, % at 12.5 µM; in the data active = activation above about 40%; inconclusive = no clear call, values can overlap the other calls;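 also: 0% = median of the plate's neutral control wells and 100% = double that signal; a rise in the Bmi1 reporter signal indicates esBAF inhibition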
GAA850 FXN act – frataxin GAA850 promoter activation; HEK293 lucGAA850 FXN promoter luciferase reporter, 24 h; percent of 10 µM SAHA response; 360,000 compounds, 0.56% hits; activation, % at 6 µM;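 active = activation above the average of all compounds screened plus 3 SD, cutoff fixed separately per campaign, cut at about 7.5% in these data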;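 also: 0% = DMSO wells and 100% = 10 µM SAHA wells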
Wnt act – activators of Wnt/beta-catenin signaling | Wnt/beta-catenin reporter cell assay, activator, plate reader | activation, % at 9.35 µM | 300,000 compounds, 1.2% hits | AID 743398; in the data active = activation above about 30%, passing the limit was not always enough; inconclusive = no clear call, values can overlap the other calls;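 also: 0% = neutral control wells and 100% = positive control wells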
Active calls of the source: *; u = inconclusive; x = not tested or not shown. Rows were chosen to be rich in hits. Some 2.8% of all compounds tested hit in one or more screens of this group.

SMILES	MITF TRPM1 HTS	esBAF inh	GAA850 FXN act	Wnt act
CCOc1cc(/C=C2/COc3ccccc3C2=O)ccc1OCC(=O)N(C)C	11	x	2	-2
CCCNC(=O)Nc1ccc2c(c1)C(=O)N(C)C[C@@H](OC)[C@H](C)CN(CCC(F)(F)F)[C@@H](C)CO2	x	3	x	x
CO[C@@H]1CN(C)C(=O)c2cc(NS(=O)(=O)CC(F)(F)F)ccc2OC[C@@H](C)N(CCC(F)(F)F)C[C@H]1C	x	0	x	x
O=C(NC1CCC1)[C@@H]1[C@@H](CO)[C@@H]2Cn3c(ccc(C4=CCCC4)c3=O)[C@H]1N2C(=O)c1ccccc1	x	-5	x	x
O=C(O)Cn1nc(-c2ccccc2)cc1-c1ccccc1	-11	14	0	3
COc1ccc(-c2noc(C3CCCN(C(=O)c4ccccc4)C3)n2)cc1 (stereo unspecified)	51	42*	1	0
OC[C@@H]1[C@H](c2ccc(Br)cc2)[C@@H]2CN(Cc3cncnc3)CCCCN12	x	-2	x	x
CCN(Cc1ccccc1)C(=O)c1ccc(CNS(=O)(=O)c2ccc(C)cc2)cc1	20	x	1	-7
CC1=NN(C(N)=S)C(=O)C1N=Nc1ccc(Cl)cc1Cl (stereo unspecified)	x	79*	4	12
CN(C)CC(=O)N[C@@H]1CC[C@@H](CCNC(=O)C2CCCCC2)O[C@H]1CO	x	2	x	x
CNc1nc2c(-c3ccc(Cl)cc3)nnn2c2ccccc12	-14	7	0	-6
CC1CCCC(C)N1C(=O)c1cc(-c2ccc(Cl)c(Cl)c2)on1 (stereo unspecified)	97*	80*	7	x
CSc1nc2ccc(NC(=O)c3cc4ccccc4o3)cc2s1	54	x	2	58*
Cc1cccc(NC2SC(=O)N(c3ccccc3)C2=O)c1 (stereo unspecified)	0	55*	3	x
C=C(C)CNC(=O)c1ccc2nc(Cc3ccc(OC)cc3)oc2c1	x	66*	5	17
O=C(Nc1cccc(Cl)c1)c1ccc2sc([C@H]3C[C@H](O)[C@@H](CO)O3)nc2c1	x	67*	3	-1
C[C@@H]1CN([C@@H](C)CO)C(=O)Cc2cc(NC(=O)Cc3ccccc3)ccc2O[C@@H]1CN(C)S(=O)(=O)c1cn(C)cn1	x	-1	x	x
O=C(C1CCC1)N1CCCCN2[C@@H](CO)[C@@H](c3ccc(-c4ccncc4)cc3)[C@@H]2C1	x	-2	x	x
CCCCOc1ccc(-c2cn3ccccc3n2)cc1[N+](=O)[O-]	67	x	2	x
Cc1ccccc1/C=N/NC(=O)c1sccc1C	79	x	2	80*
COc1ccc(C=C(C#N)c2ccc(OC)cc2)cc1	43	55*	0	13
O=C(C#Cc1ccccc1)c1ccc([N+](=O)[O-])cc1	-67	x	13*	u
COc1ccc(-c2cnc3c(-c4ccc(F)cc4)cnn3c2N)cc1	59	u	7	43*
CCOC(=O)c1c(N)n[nH]c1-c1ccc(OC)cc1	-14	-5	1	x
CC(C)C(=O)Nc1cccc(NC(=O)c2cc3ccccc3o2)c1	x	72*	2	27
SMILES	MITF TRPM1 HTS	esBAF inh	GAA850 FXN act	Wnt act
Cn1cccc1-c1cc(C(=O)N/N=C/c2ccccc2Cl)[nH]n1	86*	55*	5	10
COC(=O)c1ccc(-c2ccc(/C=N/N3C(=O)C4C5C=CC(CC5)C4C3=O)o2)cc1 (stereo unspecified)	49	60*	1	28
Cc1ccc2ncc(NC(=O)c3ccc(F)cc3)c(=O)n2c1	43	7	1	0
Cc1ccc(-c2ccc3c(c2)O[C@H](CN(C)C(=O)C2CC2)[C@H](C)CN([C@@H](C)CO)S3(=O)=O)cc1	x	-5	x	x
C[C@@H]1CN([C@@H](C)CO)C(=O)Cc2cc(NS(=O)(=O)c3ccc(F)cc3)ccc2O[C@H]1CN(C)C(=O)Nc1ccc2c(c1)OCO2	x	4	x	x
S=C(NNc1ccnc2cc(Cl)ccc12)Nc1ccc(Cl)cc1Cl	-65	49*	2	0
CC1=NN(C(N)=S)C(=O)C1N=Nc1ccc([N+](=O)[O-])cc1 (stereo unspecified)	48	76*	2	x
COc1cccc(NC(=O)COC(=O)c2sccc2C)c1	108*	50*	4	7
CN(C)C(=O)C[C@@H]1CC[C@@H](NC(=O)C2CCOCC2)[C@@H](CO)O1	x	0	x	x
Clc1ccc(-n2ncc3c(NCc4ccco4)ncnc32)cc1	x	52*	0	60*
O=C(OCc1ccccc1)c1ccc2c(c1)-c1ccccc1C2=O	113*	x	2	41*
CC(=O)c1c(C)[nH]c(C(=O)Nc2nc(-c3ccccc3)c(C)s2)c1C	111*	x	1	x
CO[C@H]1CN(C)C(=O)c2cc(NC(=O)c3ccccc3)ccc2OC[C@@H](C)N(C(=O)CN(C)C)C[C@H]1C	x	0	x	x
Cc1ccc(C)c(OCC(=O)Nc2cccc(C(=O)O)c2)c1C	x	u	6	37*
CCOc1ccc(C(=O)N2CCCC2)cc1OC	-11	0	1	34*
O=[N+]([O-])c1ccc2nc(-c3ccc(Cl)cc3)n(OCc3ccccc3)c2c1	x	68*	4	65*
